In PubChem BioAssay (EPA / NIEHS):
Where “and” joins values, the source holds several entries; their conditions need not be identical. Equal values may be shown once. Results filed as inconclusive are left out. The source holds several records for some structures; these can differ, active in one and inactive in another. Calls of active or inactive are those of the source. The calls were made as follows, unless noted: active = hit-call score of the fitted dose curve at least 0.9, where 1 is the maximum; inactive = score below 0.9.

How the values were obtained:
[1] = read-out: Interleukin-10 (IL10), IL10 (gene 3586); assay: BSK_IMphg_IL10: BioMAP Diversity Plus: IMphg Assay for Interleukin-10 (IL10) Biomarker Activity (AID 2284294); details: primary human endothelial cells with macrophages
In short: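 Human venular endothelial cells cocultured with macrophages, dosed 24 h; IL-10 measured by ELISA, activity relative to DMSO. Cytotoxicity assessed in parallel cultures by sulforhodamine B total-protein staining.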

[2] = BSK_IMphg_SRB.Mphg: Macrophage Viability Assessment in the BioMAP Diversity Plus: IMphg Assay (AID 2284295); details: primary human endothelial cells with macrophages
In short: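 Venular endothelial cells co-cultured with macrophages, read 24 h after dosing. Total protein measured by 0.1% SRB staining after 10% TCA fixation, absorbance at 560 nm. Fitted in positive direction against DMSO baseline.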

CD69, CD69 (gene 969) = assay: BSK_LPS_CD69: BioMAP Diversity Plus: LPS Assay for CD69 Biomarker Activity (AID 2284303); details: primary human HUVEC with PBMC
In short: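 Human umbilical vein endothelial cells co-cultured with PBMC under LPS stimulation, chemical exposure 24 h; cell-surface CD69 measured by ELISA and fitted in the positive direction versus DMSO.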

[3] = VALA_TUBHUV_Agonist_CellCount: Viability Assessment in the VALA Sciences human Umbilical Vein Endothelial Tubule Formation (TUBHUV) Agonism Assay (AID 2284309; active = hit-call score of the fitted dose curve at least 0.9, where 1 is the maximum)
In short: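 HUVEC co-cultured 1:3 with HDF for 3 days in 10 ng/ml VEGF, then compounds added in VEGF medium for a further 3 days (72 h). Nuclear-stain/CD31 imaging cell count. Positive-direction fit versus 0.1% DMSO vehicle.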

[4] = VALA_TUBHUV_Antagonist_CellCount: Viability Assessment in the VALA Sciences human Umbilical Vein Endothelial Tubule Formation (TUBHUV) Antagonism Assay (AID 2284310; active = hit-call score of the fitted dose curve at least 0.9, where 1 is the maximum)
In short: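 HUVEC co-cultured with HDF (1:3) 3 days in 10 ng/ml VEGF, then 3 days with compounds in VEGF medium. Fixed, nuclear stain and CD31 immunofluorescence, imaged; cell counts fitted versus 0.1% DMSO, loss of signal read as lower viability.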

[5] = IUF_NPC2c_oligodendrocyte_migration_120hr: Leibniz Research Institute for Environmental Medicine (IUF) 120-hour Neural Progenitor Cell Migration Assay for Oligodendrocyte Migration (NPC2c) (AID 2284297);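 also: O4-positive oligodendrocyte migration distance divided by radial glia migration distance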
In short: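 Human fetal neural progenitor spheres (0.3 mm) are plated on poly-D-lysine/laminin in N2 differentiation medium and exposed for 120 h, with half-medium renewal at day 3. Oligodendrocyte (O4+) migration distance comes from ICC imaging, normalised to radial glia migration.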

[6] = IUF_NPC2a_radial_glia_migration_120hr: Leibniz Research Institute for Environmental Medicine (IUF) 120-hour Neural Progenitor Cell Migration Assay for Radial Glia Migration (NPC2a) (AID 2284298)
In short: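 Human fetal-cortex neural progenitor spheres (0.3 mm) plated on poly-D-lysine/laminin in N2 differentiation medium, exposed 120 h at 37C with half-medium renewal at day 3. Radial glia migration distance (um) measured from Hoechst-stained nuclei images; DMSO baseline.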

[7] = IUF_NPC2a_radial_glia_migration_72hr: Leibniz Research Institute for Environmental Medicine (IUF) 72-hour Neural Progenitor Cell Migration Assay for Radial Glia Migration (NPC2a) (AID 2284299)
In short: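 Human fetal cortex (GW 16-19) neural progenitor spheres, 0.3 mm, plated on poly-D-lysine/laminin in N2 differentiation medium with compound from day 0. Radial glia migration distance (um, sphere core edge to migration edge) measured manually in four directions on 72 h brightfield images; well mean used.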

[8] = IUF_NPC2b_neuronal_migration_120hr: Leibniz Research Institute for Environmental Medicine (IUF) 120-hour Neural Progenitor Cell Migration Assay for Neuron Migration (NPC2b) (AID 2284300)
In short: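 0.3 mm hNPC spheres on poly-D-lysine/laminin in N2 differentiation medium exposed 120 h, half-medium refresh day 3; 7 concentrations, DMSO max 0.1%. Neuron (TUBB3) distance from sphere core by ICC imaging, normalised to radial glia migration.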

[9] = IUF_NPC3_neuronal_differentiation_120hr: Leibniz Research Institute for Environmental Medicine (IUF) 120-hour Neuronal Differentiation Assay (NPC3) (AID 2284301)
In short: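 Human fetal (GW 16-19) neural progenitor spheres (0.3 mm) plated on poly-D-lysine/laminin in N2 differentiation medium, exposed 120 h at 37C with half-medium renewal day 3; 7 concentrations. TUBB3+ cells as % of Hoechst nuclei, CNN-identified; DMSO baseline.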

[10] = IUF_NPC4_neurite_length_120hr: Leibniz Research Institute for Environmental Medicine (IUF) 120-hour Neuronal Morphology Assay for Neurite Length (NPC4) (AID 2284302)
In short: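 Human fetal neural progenitor spheres (0.3 mm) plated on poly-D-lysine/laminin in N2 differentiation medium, exposed from day 0 for 120 h with half-medium refresh at day 3, 37C. Mean neurite length (um) of TUBB3-positive neurons from skeletonized immunostaining images; DMSO ≤0.1%.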

[11] = IUF_NPC5_oligodendrocyte_differentiation_120hr: Leibniz Research Institute for Environmental Medicine (IUF) 120-hour Oligodendrocyte Differentiation Assay (NPC5) (AID 2284304; active = hit-call score of the fitted dose curve at least 0.9, where 1 is the maximum;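 also: primary human fetal neural progenitor spheres plated to migrate and differentiate; share of O4-positive cells among Hoechst nuclei found by CNN image analysis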)
In short: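 Human fetal neural progenitor spheres (0.3 mm) plated on poly-D-lysine/laminin in N2 differentiation medium and exposed for 120 h at 7 concentrations, with half-medium renewal at day 3. O4-positive cells identified by CNN, expressed as percent of Hoechst nuclei.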

[12] = IUF_NPC4_neurite_area_120hr: Leibniz Research Institute for Environmental Medicine (IUF) 120-hour Neuronal Morphology Assay for Neurite Area (NPC4) (AID 2284305; active = hit-call score of the fitted dose curve at least 0.9, where 1 is the maximum)
In short: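 Human fetal neural progenitor spheres (0.3 mm) plated on poly-D-lysine/laminin in N2 differentiation medium, exposed 120 h (7 concentrations, DMSO ≤0.1%, half-medium refresh day 3). Fixed, TUBB3 immunostained; mean neurite area per neuron by Omnisphero skeletonization.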

[13] = IUF_NPC2-5_cytotoxicity_72hr: Cytotoxicity Assessment at 72 hours in the Leibniz Research Institute for Environmental Medicine (IUF) Neural Progenitor Cell Migration and Differentiation Assay for Cytotoxicity (NPC2-5) (AID 2284306; active = hit-call score of the fitted dose curve at least 0.9, where 1 is the maximum;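 also: LDH release into supernatant measured by resorufin fluorescence marking membrane damage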)
In short: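 Human fetal primary neural progenitor spheres (0.3 mm) plated on poly-D-lysine/laminin in N2 differentiation medium, exposed from day 0 at 37C. LDH-dependent resazurin-to-resorufin fluorescence in supernatant at 72 h; 7 concentrations, DMSO at most 0.1%.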

[14] = IUF_NPC2-5_cytotoxicity_120hr: Cytotoxicity Assessment at 120 hours in the Leibniz Research Institute for Environmental Medicine (IUF) Neural Progenitor Cell Migration and Differentiation Assay (NPC2-5) (AID 2284307; active = hit-call score of the fitted dose curve at least 0.9, where 1 is the maximum;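 as to AC50: LDH released into supernatant as membrane damage marker via resorufin fluorescence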)
In short: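 Human fetal (GW 16-19) neural progenitor spheres (0.3 mm) plated on poly-D-lysine/laminin in N2 differentiation medium, exposed 120 h with half-medium renewal at day 3; 7 concentrations plus solvent control, DMSO ≤0.1%. LDH release in supernatant read by resorufin fluorescence.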

[15] = IUF_NPC2-5_cell_number_120hr: Cell Number Assessment at 120 hours in the Leibniz Research Institute for Environmental Medicine (IUF) Neural Progenitor Cell Migration and Differentiation Assay (NPC2-5) (AID 2284308);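 also: count of Hoechst-stained nuclei in migration zone around plated human neural progenitor spheres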
In short: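 Human fetal neural progenitor spheres (0.3 mm) plated on poly-D-lysine/laminin in N2 differentiation medium, exposed five days across 7 concentrations with half-medium refresh at day 3. Hoechst-positive nuclei counted in migration area at 120 h, relative to DMSO.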

[16] = VALA_TUBIPS_Agonist_TubuleLength: VALA Sciences human iPS-derived Endothelial Tubule Formation (TUBIPS) Agonism Assay (AID 2284311; active = hit-call score of the fitted dose curve at least 0.9, where 1 is the maximum)
In short: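 Human iPS-derived endothelial cells were exposed to compound for 72 h. Tubule formation was imaged by high-content fluorescence and scored as gain of signal relative to DMSO vehicle (agonist mode).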

[17] = IUF_NPC2-5_viability_120hr: Viability Assessment at 120 hours in the Leibniz Research Institute for Environmental Medicine (IUF) Neural Progenitor Cell Migration and Differentiation Assay (NPC2-5) (AID 2284312)
In short: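 Human fetal neural progenitor spheres (0.3 mm) plated on poly-D-lysine/laminin in N2 differentiation medium, exposed 120 h with half-medium refresh at day 3. Viability by alamar blue resazurin fluorescence; 7 concentrations, DMSO max 0.1%.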

[18] = VALA_MIGHUV2_CellCount: Viability Assessment in the VALA Sciences human Umbilical Vein Endothelial Cell Migration (MIGHUV) Assay, Area of Scratch Wound after Recovery (AID 2284314; active = hit-call score of the fitted dose curve at least 0.9, where 1 is the maximum)
In short: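 Scratch-wounded HUVEC monolayers received test chemical within 30 min, 6-point concentration response in triplicate, 0.1 % DMSO vehicle. After 24 h wound recovery, fixed cells were Hoechst-stained and nuclei imaged; loss of signal versus DMSO indicates reduced viability.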

[19] = VALA_TUBIPS_Antagonist_TubuleLength: VALA Sciences human iPS-derived Endothelial Tubule Formation (TUBIPS) Antagonist Assay (AID 2284313; active = hit-call score of the fitted dose curve at least 0.9, where 1 is the maximum)
In short: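 Cells grown 3 days with 10 ng/ml VEGF, then exposed to compounds in VEGF medium for another 3 days. After fixation, nuclear stain and CD31 immunofluorescence imaging gave mean total tubule length against 0.1% DMSO; suramin (100 uM) inhibition control.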

Measured: AC50

NCC(F)(F)C(F)(F)C(F)(F)C(F)(F)F
inactive: [1] | [2] | CD69, CD69 (gene 969)

OCCNCCO
inactive: [3] | [4]

Cn1cc[nH]c1=S
not listed: [1] | [2] | CD69, CD69 (gene 969) | [19]
inactive: all other assays above

FC(F)C(F)(F)COCC1CO1 (stereo not given)
inactive: [1] | [2] | CD69, CD69 (gene 969)

OC(O)(C(F)C(O)(O)C(F)(F)F)C(F)(F)F
active: [1] 25 µM and 22.2 µM
inactive: [2] | CD69, CD69 (gene 969)

FC(F)(F)C(F)(F)C(F)(F)C(F)(F)C(F)(F)C(F)(F)I
inactive: [1] | [2] | CD69, CD69 (gene 969)

FC(F)=C(F)C(F)(F)C(F)(F)C(F)(F)C(F)(F)C(F)(F)C(F)(F)F
inactive: [1] | [2] | CD69, CD69 (gene 969)

FC(F)(F)COC(OCC(F)(F)F)OCC(F)(F)F
inactive: [1] | [2] | CD69, CD69 (gene 969)

O=S(=O)(O)CCC(F)(F)C(F)(F)C(F)(F)C(F)(F)C(F)(F)C(F)(F)F
inactive: [1] | [2] | CD69, CD69 (gene 969)
active: CD69, CD69 (gene 969) 9.47 µM

C[Si](C)(C)C(F)(F)C(F)(F)C(F)(F)F
inactive: [1] | [2] | CD69, CD69 (gene 969)

O=C(Cl)C(F)(F)C(F)(F)C(F)(F)C(=O)Cl
inactive: [1] | [2] | CD69, CD69 (gene 969)

CCN(CC)C(=S)SSC(=S)N(CC)CC
inactive: [16]

OCCC(F)(F)C(F)(F)C(F)(F)C(F)(F)F
inactive: [1] | [2] | CD69, CD69 (gene 969)

Nc1ccn([C@@H]2O[C@H](CO)[C@@H](O)[C@@H]2O)c(=O)n1
active: [9] 0.0137 µM | [13] 0.237 µM | [14] 0.0802 µM | [15] 0.743 µM
inactive: [5] | [6] | [7] | [8] | [10] | [12] | [17]

CCCCCCCCCC
inactive: [18]

CCCC(CCC)C(=O)O
inactive: [5] | [8] | [12] | [4] | [16] | [19]
active: [7] 1330 µM | [9] 2200 µM | [10] 2180 µM | [11] 999 µM | [14] 1400 µM | [15] 2210 µM | [17] 1030 µM
